Data as given in PubChem BioAssay (NCATS).
Results filed as inconclusive are left out. Calls of active or inactive are those of the source. Calls come from the whole dose curve; as a rule, active = well fitted curve in the direction sought with a large enough effect; inconclusive = small, poorly fitted or top-dose-only effect, or another doubt; inactive = no such curve, though single readings can be large; an effect the other way counts as inactive or inconclusive.

Legend:
[1] = molecular target: Glutaminase kidney isoform, mitochondrial (Homo sapiens) (UniProt O94925); assay: qHTS for Inhibitors of Glutaminase (GLS): LOPAC Validation (AID 624146);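 note: glutamate product detected by oxidase and peroxidase coupled Amplex red fluorescence gain; series mostly up to about 46 µM; nearly all actives have a fitted effect of over 60% in size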
How it was run: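 Two-point fluorescence kinetic (t0, 30 min RT) for hKGA; glutamate detected via glutamate oxidase–HRP–Amplex Red. Substrate: 1 mM L-glutamine solution; buffer 45 mM KH2PO4, pH 8.2.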

[2] = molecular target: Glucagon-like peptide 1 receptor (Homo sapiens) (UniProt P43220); assay: qHTS of GLP-1 Receptor Agonists: LOPAC Validation (AID 624148);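 note: luminescence from a luciferase reporter switched on by cAMP; higher luminescence signal means agonism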
How it was run: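 Agonism scored as increased luciferase luminescence driven by cAMP in HEK293 clones carrying GLP-1R. Cells settled 12 hours, received compound for 4-6 hr at 37 deg C, 5% CO2, and were read after 12 min detection reagent at RT.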

[3] = qHTS of Nrf2 Activators: LOPAC Validation (AID 624149)
How it was run: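 Cells (AREc32_Fluc) are plated at 1000 per well in OPTI-MEM containing 5% FBS and left overnight. Compounds are pinned in and incubated 24 hr at 37 deg C, and firefly luciferase is detected with Steady-Glo.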

[4] = HTS Assay for Allosteric Antagonists of the Human D2 Dopamine Receptor: Hit Validation in HTRF (AID 624455);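 note: stable D1 dopamine receptor cell line scored for blocking the D1 response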
How it was run: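 Inhibition of the D1-mediated response is measured by HTRF in cells that stably express the D1 dopamine receptor. Compounds reaching this step are hits from calcium-flux antagonism testing at EC80 dopamine in inducible Hek293 Trex D2 cells.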

[5] = qHTS of Trypanosoma Brucei Inhibitors: LOPAC Validation (AID 624147)
How it was run: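 T. brucei PYK with substrate was exposed to pin-transferred compounds across a concentration series, then started with 130 uM ADP (final). After 45 min at room temperature, Kinase-Glo Plus luminescence was read, normalized and curve-fitted.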

Measured: Potency

Sequence of Glucagon-like peptide 1 receptor (Homo sapiens) (P43220 whole entry, looked up): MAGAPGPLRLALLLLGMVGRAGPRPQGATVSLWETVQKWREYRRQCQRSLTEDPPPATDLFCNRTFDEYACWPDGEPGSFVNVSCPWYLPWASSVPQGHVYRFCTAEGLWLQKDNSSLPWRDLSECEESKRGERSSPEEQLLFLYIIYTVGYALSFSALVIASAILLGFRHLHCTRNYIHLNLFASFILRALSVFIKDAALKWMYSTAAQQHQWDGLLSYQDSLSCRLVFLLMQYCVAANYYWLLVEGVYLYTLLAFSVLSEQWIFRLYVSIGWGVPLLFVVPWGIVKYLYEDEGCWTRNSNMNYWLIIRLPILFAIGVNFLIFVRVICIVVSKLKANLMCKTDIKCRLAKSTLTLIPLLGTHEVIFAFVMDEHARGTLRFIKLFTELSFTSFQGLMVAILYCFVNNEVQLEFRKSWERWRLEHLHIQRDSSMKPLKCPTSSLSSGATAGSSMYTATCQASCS
Sequence of Glutaminase kidney isoform, mitochondrial (Homo sapiens) (O94925 whole entry, looked up, canonical isoform): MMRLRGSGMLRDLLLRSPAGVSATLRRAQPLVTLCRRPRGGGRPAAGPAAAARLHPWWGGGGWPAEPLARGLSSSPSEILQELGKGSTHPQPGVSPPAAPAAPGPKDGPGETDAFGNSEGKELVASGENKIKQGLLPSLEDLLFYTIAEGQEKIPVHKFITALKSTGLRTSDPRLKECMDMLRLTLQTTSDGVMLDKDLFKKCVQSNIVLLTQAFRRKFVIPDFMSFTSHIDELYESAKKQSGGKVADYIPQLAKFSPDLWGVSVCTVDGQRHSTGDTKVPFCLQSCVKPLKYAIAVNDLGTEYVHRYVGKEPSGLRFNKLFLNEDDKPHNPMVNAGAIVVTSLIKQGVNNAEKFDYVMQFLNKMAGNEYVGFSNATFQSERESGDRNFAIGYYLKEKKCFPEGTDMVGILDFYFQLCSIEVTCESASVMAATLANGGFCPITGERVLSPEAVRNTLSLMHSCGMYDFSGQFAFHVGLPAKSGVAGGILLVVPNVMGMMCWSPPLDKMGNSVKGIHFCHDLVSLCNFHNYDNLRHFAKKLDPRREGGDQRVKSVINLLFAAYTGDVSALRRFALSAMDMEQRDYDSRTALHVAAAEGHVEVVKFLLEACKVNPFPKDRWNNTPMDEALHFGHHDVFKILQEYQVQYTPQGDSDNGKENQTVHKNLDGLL

N=C(N)c1ccc(CS(=O)(=O)F)cc1
inactive: [1] | [2] | [3] | [4]

C[C@@H]1O[C@@H](O[C@H]2C[C@@H](O)[C@]3(CO)[C@@H]4C(CC[C@]3(O)C2)[C@@]2(O)CC[C@H]([C@@H]3COC(=O)C3)[C@@]2(C)C[C@H]4O)[C@H](O)[C@H](O)[C@H]1O (stereo partly specified)
inactive: [1] | [2] | [3]

NC(Cc1ccc(N(CCCl)CCCl)cc1)C(=O)O (stereo unspecified)
inactive: [2] | [3] | [4]

CCNC(=O)[C@H]1O[C@@H](n2cnc3c(N)ncnc32)[C@H](O)[C@@H]1O
inactive: [1] | [2] | [3] | [4]

C[C@H](N)CN1CCc2ccc(Br)cc21
inactive: [5] | [2] | [3] | [4]

NCC(CP(=O)(O)O)c1ccc(Cl)cc1 (stereo unspecified)
inactive: [1] | [2] | [3] | [4]

Nc1ccc(CCN2CCN(c3cccc(C(F)(F)F)c3)CC2)cc1
inactive: [1] | [2] | [3] | [4]

CP(=O)(O)C1=CCNCC1
inactive: [1] | [2] | [3] | [4]

CCn1cnc2c(Nc3cccc(Cl)c3)nc(N[C@@H]3CCCC[C@@H]3N)nc21
inactive: [1] | [2] | [3] | [4]

C[C@@H]1O[C@H](C[N+](C)(C)C)CS1
inactive: [1] | [2] | [3] | [4]

N#C/C(=C/c1ccc(O)c(O)c1)C(N)=S
inactive: [5] | [2] | [3] | [4]

COc1cc(CC(C)N)c(OC)cc1I (stereo unspecified)
inactive: [1] | [5] | [2] | [3] | [4]

COc1ccc2[nH]c3c(c2c1)CCNC3
inactive: [5] | [2] | [3] | [4]

CO[C@H]1CC=C2CCN3CCC4=C(CC(=O)OC4)[C@]23C1
inactive: [1] | [5] | [2] | [3] | [4]

COc1ccc2c(c1)[C@@]13CCCC[C@H]1[C@@H](C2)NCC3
inactive: [1] | [5] | [2] | [3] | [4]
